Compound activity from PubChem.
An excerpt weighted towards active compounds, which were near 9% of everything screened.
HPGD inh: qHTS Assay for Inhibitors of HPGD (15-Hydroxyprostaglandin Dehydrogenase); 15-hydroxyprostaglandin dehydrogenase [NAD(+)] (Homo sapiens), P15428; purified HPGD, NADH fluorescence kinetic, PGE2 substrate; Potency, µM, for the others: at the highest dose activity change, negative = inhibition, actives largely listed as inhibitors; actives 4.3% (n = 150,000); AID 894, 2007; active = well fitted inhibition curve with a large enough effect, not every such curve was filed as active; inconclusive = small, poorly fitted or top-dose-only effect, or another doubt; inactive = no such curve, though single readings can be large or run the other way; also: % is scaled to controls: 0 for no effect and ±100 for the full control effect
Target sequence (P15428 whole entry, looked up): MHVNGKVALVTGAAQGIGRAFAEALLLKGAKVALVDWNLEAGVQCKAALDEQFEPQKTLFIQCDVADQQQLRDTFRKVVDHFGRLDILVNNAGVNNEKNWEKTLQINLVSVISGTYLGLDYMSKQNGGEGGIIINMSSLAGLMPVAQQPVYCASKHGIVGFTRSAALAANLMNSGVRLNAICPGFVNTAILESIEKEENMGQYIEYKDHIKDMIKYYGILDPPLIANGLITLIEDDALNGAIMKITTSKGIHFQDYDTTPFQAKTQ
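NADH formation kinetics: reaction with 30 uM PGE2 and 1 mM NAD+ (final), 20 nM enzyme, Tris-HCl pH 8 with Tween 20, after 15 min compound preincubation at room temperature. Fluorescence change, last versus first of five reads.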
ALDH1A1 inh: qHTS Assay for Inhibitors of Aldehyde Dehydrogenase 1 (ALDH1A1). Purified ALDH1A1, NADH fluorescence, propionaldehyde substrate. Potency, µM (doses to about 75.3 µM), without a hit: at the highest dose activity, negative = inhibition, hits mostly inhibitors. actives 7.3% (n = 220,000); active = well fitted inhibition curve with a large enough effect, not every such curve was filed as active; inconclusive = small, poorly fitted or top-dose-only effect, or another doubt; inactive = no such curve, though single readings can be large or run the other way;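 also: plate controls were no enzyme wells and a reference inhibitor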
Target sequence (P00352 whole entry, looked up): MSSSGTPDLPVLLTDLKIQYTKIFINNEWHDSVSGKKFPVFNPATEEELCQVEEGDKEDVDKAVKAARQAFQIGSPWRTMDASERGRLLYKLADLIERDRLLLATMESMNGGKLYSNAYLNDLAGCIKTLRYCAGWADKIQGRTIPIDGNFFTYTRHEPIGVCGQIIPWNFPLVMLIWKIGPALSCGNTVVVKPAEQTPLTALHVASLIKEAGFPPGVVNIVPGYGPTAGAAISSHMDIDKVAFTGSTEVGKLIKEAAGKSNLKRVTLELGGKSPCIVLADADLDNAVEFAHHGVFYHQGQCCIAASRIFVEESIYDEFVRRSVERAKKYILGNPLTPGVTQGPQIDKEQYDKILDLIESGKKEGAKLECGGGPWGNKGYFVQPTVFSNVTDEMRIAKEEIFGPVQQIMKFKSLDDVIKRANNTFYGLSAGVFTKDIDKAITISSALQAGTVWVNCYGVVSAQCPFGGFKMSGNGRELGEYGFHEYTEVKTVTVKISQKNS
HTT ATP protect: qHTS Multiplex Assay to Identify Dual Action Probes in a Cell Model of Huntington: Cytoprotection (ATP); PC12 HTT-Q103 induced, cytoprotection, ATP luminescence, 40 h; Potency, µM (highest dose often 56.4 µM), for the others: cytoprotection (ATP increase), actives largely listed as activators; actives 0.14% (n = 230,000); AID 1471, 2008; also: % of control where 0% means no effect; nearly all actives have a fitted effect of over 45% in size
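Compounds added alongside 100 nM tebufenozide, which induces toxic Q103 huntingtin exon 1-GFP in stable PC12 cells; surviving cells quantified by luminescent ATP measurement. Medium: phenol red-free DMEM, 5% equine and 5% calf serum.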
KinaseGlo FLuc: Counterscreen for Luciferase (Kinase-Glo TM) Inhibition; Luciferin 4-monooxygenase (Photuris pensylvanica), Q27757; Kinase-Glo luciferase, ATP luminescence, 8 min; Potency, µM (doses to about 38.3 µM), for inactives: at the top dose activity change, negative = inhibition, usual class: inhibitors; actives 0.28% (n = 200,000); AID 1379, 2008; also: % is scaled to controls: 0 for no effect and ±100 for the full control effect; nearly all actives have a fitted effect of over 60% in size
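Compounds were added to a substrate mix at pH 7.2 (50 mM imidazole, 10 uM ATP, within the enzyme's linear range), followed by Kinase-Glo detection reagent; luminescence was measured after 8 minutes at ambient temperature.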
HTT aggregate: qHTS Multiplex Assay to Identify Dual Action Probes in a Cell Model of Huntington: Aggregate Formation (GFP); PC12 HttQ103-GFP aggregates, Acumen cytometry, 40 h; Potency, µM (doses to about 46.1 µM), inactives show at the top dose activity change, negative = inhibition, actives largely listed as inhibitors; actives 1.1% (n = 220,000); AID 1688, 2009; also: % is scaled to controls: 0 for no effect and ±100 for the full control effect; nearly all actives have a fitted effect of over 60% in size
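Ecdysone-promoter PC12 model expressing HTT exon 1 Q103 fused to GFP, induced by tebufenozide at 100 nM final. Compounds titrated; aggregates sized 1–25 µm scored on a 488 nm laser cytometer.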
Lamin A splicing: qHTS Assay for Modulators of Lamin A Splicing; HeLa LMNA splicing GFP/RFP minigene ratio, 48 h; Potency, µM (highest dose often 46.1 µM), for the others: top-dose ratio change, negative = inhibition, most hits filed as inhibitors; actives 0.01% (n = 200,000); active = well fitted inhibition curve with a large enough effect in the signal ratio, with a control signal flat, not every such curve was filed as active; inconclusive = small, poorly fitted or top-dose-only effect, or effect the other way, or a change in a side signal; the % refers to the signal ratio; also: % is scaled to controls: 0 for no effect and ±100 for the full control effect
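Read-out is the ratio of GFP to DsRed2 object intensity, acquired by 488 nm laser-scanning cytometry on HeLa lamin A-EGFP minigene reporter cells. Compound incubation 48 hrs at 37 °C in Opti-MEM with 2% FBS; DMSO 0.5% final.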
Active calls of the source: *; ? = inconclusive; nt = no result shown; [ ] = dose if it differs, or a comment. Unless noted, calls follow the shape of the dose curve; as a rule, active = well fitted curve in the direction sought with a large enough effect; inconclusive = small, poorly fitted or top-dose-only effect, or another doubt; inactive = no such curve, though single readings can be large; an effect the other way counts as inactive or inconclusive. Potency is read from the fitted curve at half-maximal effect.

SMILES	HPGD inh	ALDH1A1 inh	HTT ATP protect	KinaseGlo FLuc	HTT aggregate	Lamin A splicing
O=C(c1cc(-c2ccc(Cl)cc2Cl)on1)N1CCN(C(=O)c2ccco2)CC1	10µM*	2.82µM*	14.9%	-1.1%	19.5%	4.1%
COCCCNC(=S)NNC(=S)Nc1ccc(F)cc1F	?	7.94µM*	-4.4%	9.3%	2.0%[9.22 µM]	1.3%
O=S(=O)(c1ccccc1)N(C1=NCCS1)S(=O)(=O)c1ccccc1	-2.3%	8.91µM*	2.2%	0.9%	-9.5%	-0.4%
COc1cc(OC)c(-c2nn3c(C4CCCCC4)nnc3s2)cc1OC	?	?	14.0%[10 µM]	0.8%	15.1%	-4.5%
Cc1ccc(/C=c2\sc3nc(-c4ccco4)nn3c2=O)o1	17.8µM*	3.55µM*	5.3%[10 µM]	-8.2%	18.9%	-2.9%
Oc1c(C(Nc2ccccn2)c2cccnc2)cc(Cl)c2cccnc12 (centres undefined)	-3.7%	?	-58.8%[10 µM]	-1.0%	7.08µM*	?
Clc1ccc(/C=C/c2nc3ccccc3[nH]2)c(Cl)c1	?	?	-113.6%	7.08µM*	?	?
COc1ccc2cc(C(c3nnnn3CCc3ccccc3)N3CCCC(C)C3)c(=O)[nH]c2c1 (centres undefined)	-9.1%	31.6µM*	6.9%	-1.9%	8.0%	-0.3%
CSc1nc2ccc(NC(=O)c3ccco3)cc2s1	nt	-7.5%	2.8%[10 µM]	nt	2.2%	-7.9%
CCc1ccc2c(c1)c1nnc(NN)nc1n2CC	?	2.82µM*	-16.5%[10 µM]	-5.9%	-1.7%	?
COc1ccc(NC(=O)c2ccc(Cc3ccc(C)cc3)o2)cc1	?	25.1µM*	-0.6%[10 µM]	0.8%	-7.7%	?
Cc1cc(-c2n[nH]c(=S)n2/N=C/C=C/c2ccccc2)n[nH]1	15.8µM*	-6.3%	5.2%[10 µM]	2.4%	21.1%	-7.3%
O=C(NCc1ccco1)c1sc(=S)n2c1[nH]c(=O)c1ccccc12	nt	-19.1%	-4.6%[0.074 µM]	nt	-11.2%	?
O=C[C@@H]1CCCN1C(=O)[C@@H]1CCCN1C(=O)OCc1ccccc1	nt	7.94µM*	-24.1%	nt	nt	nt
O=c1[nH]c(=O)n(CCO)c2nnn(Cc3ccccc3)c12	28.2µM*	-8.7%	0.2%	-2.9%	-2.7%	-9.6%
COC(=O)c1ccc(CSc2nc3c([nH]c4ccccc43)c(=O)n2-c2cccc(OC)c2)o1	nt	nt	nt	nt	nt	-8.9%[46 µM]
CC(=O)NC1C(=O)N(CCc2ccccc2)c2ccc(Br)cc21 (centres undefined)	-15.3%	?	-8.3%	1.1%	-16.1%	5.3%
O=C(NCc1ccc2c(c1)OCO2)C1CCC(CNS(=O)(=O)c2ccccc2)CC1 (centres undefined)	-25.5%	6.31µM*	-18.8%[10 µM]	-2.3%	0.8%	-10.2%
COc1cc(OC)c(NC(=S)Nc2cccc(C)c2)cc1Cl	15.8µM*	?	nt	-0.6%	19.2%	-11.9%
O=C(C1=C(O)C(=O)N(CCOCCO)C1c1cccs1)c1cccs1 (centres undefined)	-9.8%	2.24µM*	-22.7%[0.074 µM]	-4.3%	0.0%	?
CN(C)c1ccc(/C=C/C(=O)c2ccccc2)cc1[N+](=O)[O-]	14.1µM*	?	-0.3%[10 µM]	-14.8%	-2.7%	?
CCOC(=O)C1CCN(C(=O)Nc2ccc(NC(=O)C3CCN(C(=O)OCC)CC3)cc2)CC1	-4.9%	-1.9%	10.3%	1.1%	?	4.0%
Cc1ccc(S(=O)(=O)/C=C/c2ccccc2)cc1	-14.6%	-3.5%	9.1%[10 µM]	-1.0%	6.1%	-10.6%
O=C(CN1C(=O)C2CC=CCC2C1=O)NCc1cccs1 (centres undefined)	nt	28.2µM*	-14.1%	-0.4%	6.6%	2.0%[46 µM]
Cc1ccc(S(=O)(=O)NCCCNc2ccc([N+](=O)[O-])cc2)cc1	nt	14.1µM*	4.4%[10 µM]	4.2%	3.5%[9.22 µM]	1.7%[46 µM]
SMILES	HPGD inh	ALDH1A1 inh	HTT ATP protect	KinaseGlo FLuc	HTT aggregate	Lamin A splicing
O=C(NCc1ccc(-n2cccc2)cc1)c1cccc(F)c1	nt	15.8µM*	-59.1%	-4.2%	23.6%	5.7%[9.22 µM]
O=C(CCc1ccc(S(=O)(=O)NCCc2ccccc2)cc1)Nc1ccc2c(c1)OCCO2	-6.6%	-10.3%	17.5%[10 µM]	0.7%	8.4%	?
Cc1[nH]n(-c2ccccc2)c(=O)c1/C=N/O	-7.5%	5.2%	-31.8%	-2.9%	?	4.8%
O=C(CCc1nc2ccccc2[nH]1)Nc1ccc2c(c1)OCCO2	-16.0%	7.9%	-17.0%	2.9%	-4.9%	-7.7%
CCO[C@H]1OC(C(=O)O)=C[C@@H](C2CC2)[C@@H]1CCCO	nt	7.1%	25.3%[10 µM]	nt	-5.9%[9.22 µM]	nt
S=c1nc(-c2ccco2)[nH][nH]1	22.4µM*	25.1µM*	-12.2%[10 µM]	4.6%	10.1%	-3.6%
CC(C)(CNC(=O)c1ccc(S(=O)(=O)N2CCCC2)cc1)N1CCOCC1	nt	?	-12.8%	-2.4%	-2.9%	-23.2%[46 µM]
CCc1nc(OCC(=O)c2ccccc2)c(C#N)c2c1COC(C)(C)C2	-12.6%	6.31µM*	-52.0%	14.8%	-19.2%	-3.6%
CC(=O)Oc1ccc(C)cc1	nt	nt	-23.0%	nt	-7.2%	?
Cc1ccc(C(=O)c2c(NC(=O)CSc3nnc(N)s3)sc3c2CCCC3)cc1	?	-2.8%	-17.1%[10 µM]	-3.5%	-27.4%	?
CCOc1ccc(S(=O)(=O)Nc2ccccc2C(=O)Nc2ccccc2N2CCOCC2)cc1	-13.7%	28.2µM*	-9.0%[10 µM]	1.0%	12.4%	2.4%
CN(Cc1ccccc1)c1ccc2nnc(-c3ccccc3)n2n1	-24.3%	7.4%	nt	1.6%	35.5µM*	?
CS(=O)(=O)Nc1cccc(-c2nc(-n3ccnc3)c3ccccc3n2)c1	nt	4.4%	?	nt	nt	?
O=C(NC(=S)Nc1ccc(N2CCCCC2)cc1)c1ccc2c(c1)OCCO2	28.2µM*	10µM*	nt	2.0%	-3.4%	?
COc1ccc(OC2C(O)COC2/C=C/C#Cc2ccc(F)cc2F)cc1 (centres undefined)	nt	5.5%[13.5 µM]	-13.7%[10 µM]	nt	nt	nt
COc1cccc(OC)c1C(=O)NC(=S)Nc1ccc2c(c1)C(=O)N(C)C2=O	?	-15.5%	2.7%[10 µM]	-1.9%	10.3%	-20.5%
O=S(=O)(NCCc1ccccc1F)c1cccc(S(=O)(=O)N2CCOCC2)c1	-10.7%	?	4.2%[10 µM]	3.1%	-23.5%	?
O=[N+]([O-])c1ccc(N(c2ccccc2)c2ccccc2)cc1	-29.1%	?	9.1%	-5.7%	-0.7%	21.1%
O=C(/C=C/c1ccc(N2CCCCC2)c([N+](=O)[O-])c1)c1ccc(S(=O)(=O)N2CCCC2)cc1	-9.3%	4.47µM*	-26.8%[10 µM]	-3.5%	-11.2%	-2.4%
